Experimental data from PubChem BioAssay.
The source made the active and inactive calls. Unless noted, the rule behind the calls is not given here.

What was measured:
[1] = system: Wnt5a (protein binding on small-molecule microarray); test: Wnt5a binders on small-molecule microarray, primary screen, biophysical, 635/667 nm fluorescence (AID 1142); settings: 635 nm fluorescence, higher = more signal;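 note: fluorescence read at 667 nm with signal to noise per printed feature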
[2] = cell viability in Huh7 cells, primary screen, cytotoxicity control for HCV replication inhibitor project, CellTiter-Glo luminescence, basal, 48 h (AID 1143); settings: Huh7 HCV replicon, higher = more signal, called active from +8 up or from −8 down;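 note: Huh7 hepatoma cells carrying a hepatitis C replication reporter with no stimulus; test concentration not given here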
[3] = P. aeruginosa biofilm formation inhibitors, primary screen, PAO1 strain, BacTiter-Glo luminescence, LB-PBS (AID 1144); settings: 12 h, higher = more signal
[4] = CREB reporter modulators without forskolin, primary screen, cell-based, PC12, CRE-LacZ reporter, unstimulated (AID 1145); settings: no forskolin, luminescence, 4.5 h, higher = more signal, called active from +8 up or from −8 down
[5] = CREB reporter modulators under forskolin, primary screen, cell-based, PC12, CRE-LacZ reporter, forskolin-stimulated (AID 1146); settings: luminescence, 4.5 h, higher = more signal, called active from +8 up or from −8 down;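 note: PC12 cells with 6xCRE LacZ reporter stimulated by forskolin 10 µM; beta-galactosidase reporter signal reflecting CREB driven transcription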
[6] = biological target: Streptavidin (Streptomyces avidinii) (UniProt P22629); test: streptavidin binders on small-molecule microarray, primary screen, artefact control for SMM compound annotation, biophysical, 635/667 nm fluorescence (AID 1147); settings: streptavidin binding, higher = more signal;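 note: signal reflects streptavidin binding to arrayed compounds as a control protein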
[7] = small-molecule binders of probe aInhba, primary screen, biochemical, small-molecule microarray, 635/667 nm fluorescence (AID 1148); settings: higher = more signal;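 note: score merges 667nm spot fluorescence with signal-to-noise for antibody binding to printed compounds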
Torsin-1A (Homo sapiens) [8] = biological target: Torsin-1A (Homo sapiens) (UniProt O14656); test: torsin A binders from cell lysate, primary screen, small-molecule microarray, wild-type, 635/667 nm (AID 1149); settings: COS7 hTOR1A-WT lysate, 635 nm fluorescence, higher = more signal
Torsin-1A (Homo sapiens) [9] = biological target: Torsin-1A (Homo sapiens) (UniProt O14656); test: small-molecule binders of mutant TOR1A in lysate, primary screen, cell lysate, small-molecule microarray, COS7 lysate, 635/667 nm fluorescence (AID 1150); settings: COS7 hTOR1A mutant lysate, 635 nm fluorescence, higher = more signal;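 note: score pools 667 nm emission and signal to noise measuring lysate protein binding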
[10] = system: Sonic hedgehog protein (Shh); test: small-molecule binders of Shh protein, primary screen, biochemical, small-molecule microarray, 635/667 nm fluorescence (AID 1151); settings: small-molecule microarray binding, 635 nm fluorescence; higher = more signal;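 note: Shh protein binding to compounds spotted on small-molecule microarray slides; score combines spot fluorescence intensity with signal-to-noise across triplicate slides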
[11] = E. coli DRC41 culture turbidity changes, primary screen, E. coli filamentation inducer project, strain DRC41, OD650, 48 h (AID 1152);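 note: E. coli MC1000 strain DRC41 lacking acrAB efflux pump and sulA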; settings: E. coli DRC41 (acrAB sulA), higher = more signal, called active from +8 up or from −8 down
[12] = small-molecule binders of probe aLefty1, primary screen, biochemical, small-molecule microarray, 635/667 nm fluorescence (AID 1153); settings: higher = more signal;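 note: score merges spot fluorescence with signal-to-noise ratio from the scanned slide images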
[13] = PSAC antagonists in infected red cells, primary screen, cell-based, P. falciparum Indochina, OD700, 1 h (AID 1154); settings: P. falciparum Indochina infected RBC osmotic lysis, higher = more signal, called active from +8 up or from −8 down
[14] = PSAC antagonists in infected red cells, primary screen, cell-based, P. falciparum Indochina, OD700, 2 h (AID 1155);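 note: lysis reports solute entry through the parasite surface anion channel PSAC; channel blockers reduce lysis of infected cells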; settings: P. falciparum Indochina infected erythrocytes, osmotic lysis OD700; higher = more signal, called active from +8 up or from −8 down
[15] = osmotic lysis modulators in infected erythrocytes, primary screen, PSAC antagonist project, cell-based, P. falciparum Indochina, OD700, 3 h (AID 1156); settings: higher = more signal, called active from +8 up or from −8 down
[16] = PSAC antagonists in infected red cells, primary screen, cell-based, P. falciparum Indochina, OD700, 18 h (AID 1157); settings: P. falciparum Indochina infected erythrocytes, osmotic lysis OD700, 18 h; higher = more signal, called active from +8 up or from −8 down
[17] = modulators of S6 phosphorylation in cells, primary screen, cell-based, A549, cytoblot, luminescence, serum-stimulated (AID 1158); settings: A549 phospho-S6 cytoblot, 5 h, higher = more signal;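 note: serum-stimulated A549 lung adenocarcinoma cells; signal is phosphorylated S6 detected by cytoblot immunostaining with HRP secondary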
[18] = biological target: NADPH oxidase 2 (Homo sapiens) (UniProt P04839); test: NOX2-dependent H2O2 signal modulators, primary screen, NOX inhibitor project, cell-based, HEK293-NOX2, PMA-stimulated, Amplex Red fluorescence (AID 1159); settings: 45 min, higher = more signal, called active from +8 up or from −8 down; note: test concentration not given here
[19] = biological target: NADPH oxidase 4 (Homo sapiens) (UniProt Q9NPH5); test: NOX4-dependent H2O2 signal modulators, primary screen, NOX inhibitor project, cell-based, HEK293-NOX4, tetracycline-induced, Amplex Red fluorescence (AID 1160); settings: 45 min, higher = more signal, called active from +8 up or from −8 down
[20] = biological target: NADPH oxidase 5 (Homo sapiens) (UniProt Q96PH1); test: NOX5-dependent H2O2 signal modulators, primary screen, NOX inhibitor project, cell-based, HEK293-NOX5, Amplex Red fluorescence (AID 1161); settings: HEK293-NOX5, ionomycin, 45 min, higher = more signal
NADPH oxidase 5 (Homo sapiens), sequence (Q96PH1 whole entry, looked up): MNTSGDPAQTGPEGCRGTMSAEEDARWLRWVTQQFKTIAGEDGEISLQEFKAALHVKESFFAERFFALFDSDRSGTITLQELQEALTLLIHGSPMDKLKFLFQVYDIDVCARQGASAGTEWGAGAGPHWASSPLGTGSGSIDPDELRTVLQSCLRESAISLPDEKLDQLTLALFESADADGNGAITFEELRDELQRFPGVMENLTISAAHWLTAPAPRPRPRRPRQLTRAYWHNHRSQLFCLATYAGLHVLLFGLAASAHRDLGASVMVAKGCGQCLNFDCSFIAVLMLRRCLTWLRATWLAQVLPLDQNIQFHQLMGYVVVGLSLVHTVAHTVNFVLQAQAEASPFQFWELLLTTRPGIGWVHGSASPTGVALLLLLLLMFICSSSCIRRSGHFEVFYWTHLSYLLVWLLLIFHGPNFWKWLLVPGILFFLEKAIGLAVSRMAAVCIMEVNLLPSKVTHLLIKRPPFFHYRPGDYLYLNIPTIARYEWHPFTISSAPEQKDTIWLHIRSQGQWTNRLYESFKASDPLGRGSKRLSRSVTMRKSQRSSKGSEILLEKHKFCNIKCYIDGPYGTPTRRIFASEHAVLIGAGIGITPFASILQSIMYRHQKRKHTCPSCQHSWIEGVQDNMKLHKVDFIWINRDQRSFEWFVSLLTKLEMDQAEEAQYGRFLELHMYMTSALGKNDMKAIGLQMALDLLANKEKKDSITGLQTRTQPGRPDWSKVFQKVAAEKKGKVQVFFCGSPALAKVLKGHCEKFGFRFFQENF

NADPH oxidase 4 (Homo sapiens), sequence (Q9NPH5 whole entry, looked up): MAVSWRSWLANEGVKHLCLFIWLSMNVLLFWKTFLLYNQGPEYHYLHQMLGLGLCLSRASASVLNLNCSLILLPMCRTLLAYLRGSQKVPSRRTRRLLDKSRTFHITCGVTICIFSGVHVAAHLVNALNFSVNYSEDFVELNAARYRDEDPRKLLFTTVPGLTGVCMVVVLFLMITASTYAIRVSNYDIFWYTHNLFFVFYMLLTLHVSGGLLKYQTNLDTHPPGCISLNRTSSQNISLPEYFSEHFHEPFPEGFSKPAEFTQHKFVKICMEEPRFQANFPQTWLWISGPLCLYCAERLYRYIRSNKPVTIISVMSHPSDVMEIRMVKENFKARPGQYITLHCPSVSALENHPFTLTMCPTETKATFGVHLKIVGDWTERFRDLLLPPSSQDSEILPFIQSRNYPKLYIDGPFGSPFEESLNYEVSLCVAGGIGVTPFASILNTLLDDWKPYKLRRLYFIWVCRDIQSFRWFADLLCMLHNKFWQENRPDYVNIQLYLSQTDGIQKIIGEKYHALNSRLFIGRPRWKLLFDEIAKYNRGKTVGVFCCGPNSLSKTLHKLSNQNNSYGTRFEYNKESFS
NADPH oxidase 2 (Homo sapiens), sequence (P04839 whole entry, looked up): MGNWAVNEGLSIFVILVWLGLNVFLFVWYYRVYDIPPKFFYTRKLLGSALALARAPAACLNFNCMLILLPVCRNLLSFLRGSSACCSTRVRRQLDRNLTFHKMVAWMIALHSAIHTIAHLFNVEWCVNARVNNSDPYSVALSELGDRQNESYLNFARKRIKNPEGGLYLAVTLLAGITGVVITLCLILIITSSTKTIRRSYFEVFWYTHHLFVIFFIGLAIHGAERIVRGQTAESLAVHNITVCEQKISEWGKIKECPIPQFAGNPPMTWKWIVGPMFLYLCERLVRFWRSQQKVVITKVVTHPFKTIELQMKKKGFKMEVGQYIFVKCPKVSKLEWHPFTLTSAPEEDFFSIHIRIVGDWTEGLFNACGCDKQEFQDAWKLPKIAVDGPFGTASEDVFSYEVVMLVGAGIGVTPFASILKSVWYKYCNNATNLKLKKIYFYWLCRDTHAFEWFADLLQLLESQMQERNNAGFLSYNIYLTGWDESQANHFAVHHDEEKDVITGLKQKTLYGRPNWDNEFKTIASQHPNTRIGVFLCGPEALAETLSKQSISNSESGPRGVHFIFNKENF
Streptavidin (Streptomyces avidinii), sequence (P22629 whole entry, looked up): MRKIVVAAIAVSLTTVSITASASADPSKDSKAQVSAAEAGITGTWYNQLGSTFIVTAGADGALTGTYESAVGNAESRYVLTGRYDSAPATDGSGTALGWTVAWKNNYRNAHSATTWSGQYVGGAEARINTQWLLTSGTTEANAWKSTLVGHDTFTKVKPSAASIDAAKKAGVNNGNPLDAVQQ
Torsin-1A (Homo sapiens), sequence (O14656 whole entry, looked up): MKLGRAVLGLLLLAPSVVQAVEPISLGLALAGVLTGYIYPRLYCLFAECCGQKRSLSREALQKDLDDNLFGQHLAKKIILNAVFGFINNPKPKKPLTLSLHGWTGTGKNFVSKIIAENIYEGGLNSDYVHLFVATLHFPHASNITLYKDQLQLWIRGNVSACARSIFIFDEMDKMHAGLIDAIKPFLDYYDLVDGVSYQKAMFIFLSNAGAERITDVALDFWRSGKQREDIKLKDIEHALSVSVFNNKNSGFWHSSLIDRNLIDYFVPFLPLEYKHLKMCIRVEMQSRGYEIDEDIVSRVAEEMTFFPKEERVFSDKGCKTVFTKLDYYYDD

CCOC(=O)[C@H](Cc1ccccc1)NC(=O)CCC1CC(OC(=O)NCc2ccc3c(c2)OCO3)CC2(CCCC(COC(=O)NCCCN3CCCC3=O)O2)O1 (stereo not given in full)
composite z-score [1]: 0.0512 | z-score [2]: -1.98 (inactive) | z-score [3]: 0.14 (inactive) | z-score [4]: 1.01 (inactive) | z-score [5]: -0.257 (inactive) | composite z-score [6]: 0.669 | composite z-score [7]: -0.0736 | composite z-score (Torsin-1A (Homo sapiens) [8]): 0.408 | composite z-score (Torsin-1A (Homo sapiens) [9]): 0.078 | composite z-score [10]: 1.53 | z-score [11]: 0.169 (inactive) | composite z-score [12]: -0.572 | z-score [13]: -0.709 (inactive) | z-score [14]: 0.274 (inactive) | z-score [15]: 0.218 (inactive) | z-score [16]: 0.151 (inactive) | z-score [17]: 0.125 | z-score [18]: 0.996 (inactive) | z-score [19]: 0.689 (inactive) | z-score [20]: -0.044

C#CCCCON=C1C[C@@H](O)[C@@H](O)[C@@H]2[C@@H]3C(=O)N(C4CCCCC4)C(=O)[C@@H]3CC[C@@H]12
composite z-score [1]: -0.0633 | z-score [2]: 0.0192 (inactive) | z-score [3]: -0.356 (inactive) | z-score [4]: 1.78 (inactive) | z-score [5]: -0.0263 (inactive) | composite z-score [6]: -0.383 | composite z-score [7]: -0.286 | composite z-score (Torsin-1A (Homo sapiens) [8]): -0.0195 | composite z-score (Torsin-1A (Homo sapiens) [9]): -0.336 | composite z-score [10]: 0.353 | z-score [11]: 0.0164 (inactive) | composite z-score [12]: -0.276 | z-score [13]: 1.17 (inactive) | z-score [14]: -0.164 (inactive) | z-score [15]: -0.492 (inactive) | z-score [16]: 0.132 (inactive) | z-score [17]: -0.25 | z-score [18]: 1.13 (inactive) | z-score [19]: 0.699 (inactive) | z-score [20]: -0.0773

CCOC(=O)[C@H](Cc1ccccc1)NC(=O)CCC1CC(OC(=O)NCCc2ccc(F)cc2)CC2(CCCC(COC(=O)NCCOc3ccccc3)O2)O1 (stereo not given in full)
composite z-score [1]: 0.424 | z-score [2]: -0.715 (inactive) | z-score [3]: -0.661 (inactive) | z-score [4]: -0.253 (inactive) | z-score [5]: 0.327 (inactive) | composite z-score [6]: 0.751 | composite z-score [7]: -0.0762 | composite z-score (Torsin-1A (Homo sapiens) [8]): 0.227 | composite z-score (Torsin-1A (Homo sapiens) [9]): 1.11 | composite z-score [10]: 1.23 | z-score [11]: -0.558 (inactive) | composite z-score [12]: 0.0594 | z-score [13]: -1.41 (inactive) | z-score [14]: 0.363 (inactive) | z-score [15]: -0.619 (inactive) | z-score [16]: 0.272 (inactive) | z-score [17]: -0.345 | z-score [18]: 1.26 (inactive) | z-score [19]: 0.767 (inactive) | z-score [20]: 0.471

C#CCCCON=C1[C@H]2CCn3c(=O)n([C@@H](CC)c4ccccc4)c(=O)n3[C@H]2[C@H](O)[C@@H]2O[C@H]12
composite z-score [1]: 0.352 | z-score [2]: 0.222 (inactive) | z-score [3]: 0.453 (inactive) | z-score [4]: 1.15 (inactive) | z-score [5]: 0.253 (inactive) | composite z-score [6]: 0.017 | composite z-score [7]: -0.045 | composite z-score (Torsin-1A (Homo sapiens) [8]): -0.0784 | composite z-score (Torsin-1A (Homo sapiens) [9]): 0.472 | composite z-score [10]: 0.441 | z-score [11]: -1.02 (inactive) | composite z-score [12]: -0.101 | z-score [13]: 0.957 (inactive) | z-score [14]: 0.193 (inactive) | z-score [15]: 0.461 (inactive) | z-score [16]: 0.0103 (inactive) | z-score [17]: 1.09 | z-score [18]: 1.29 (inactive) | z-score [19]: 0.633 (inactive) | z-score [20]: 1.12

Cc1cc2c(nc1C)CCCCN2CC(O)CN1CCCc2nc(-c3ccc(Br)cc3)ccc21 (stereo not given)
composite z-score [1]: 0.0684 | z-score [2]: 0.304 (inactive) | z-score [3]: -0.708 (inactive) | z-score [4]: 0.744 (inactive) | z-score [5]: 0.597 (inactive) | composite z-score [6]: 0.639 | composite z-score [7]: 0.0541 | composite z-score (Torsin-1A (Homo sapiens) [8]): 0.0636 | composite z-score (Torsin-1A (Homo sapiens) [9]): 0.154 | composite z-score [10]: 1.1 | z-score [11]: 0.453 (inactive) | composite z-score [12]: 0.345 | z-score [13]: 4.88 (inactive) | z-score [14]: 0.0477 (inactive) | z-score [15]: 0.0577 (inactive) | z-score [16]: 0.148 (inactive) | z-score [17]: 0.75 | z-score [18]: 1.88 (inactive) | z-score [19]: 0.175 (inactive) | z-score [20]: 0.616

C#CCCCON=C1C[C@@H](O)[C@@H](O)[C@@H]2[C@@H]3C(=O)N(C[C@@H]4CCCO4)C(=O)[C@@H]3CC[C@@H]12
composite z-score [1]: 0.195 | z-score [2]: 0.0109 (inactive) | z-score [3]: -0.164 (inactive) | z-score [4]: 0.0687 (inactive) | z-score [5]: 0.305 (inactive) | composite z-score [6]: 0.269 | composite z-score [7]: -0.142 | composite z-score (Torsin-1A (Homo sapiens) [8]): 0.308 | composite z-score (Torsin-1A (Homo sapiens) [9]): 0.28 | composite z-score [10]: 0.305 | z-score [11]: 0.225 (inactive) | composite z-score [12]: 0.145 | z-score [13]: -0.262 (inactive) | z-score [14]: 0.284 (inactive) | z-score [15]: -1.08 (inactive) | z-score [16]: 0.354 (inactive) | z-score [17]: -0.53 | z-score [18]: -3.03 (inactive) | z-score [19]: 0.424 (inactive) | z-score [20]: -0.0863

CC(CCC(=O)OC[C@H]1O[C@H](C#Cc2ccccc2)C=C[C@@H]1Oc1ccc(C)cc1)=NOC[C@@H](C)[C@H](OCc1ccccc1)C(C)C
composite z-score [1]: -0.174 | z-score [2]: -0.276 (inactive) | z-score [3]: -0.193 (inactive) | z-score [4]: -0.399 (inactive) | z-score [5]: 0.778 (inactive) | composite z-score [6]: -0.783 | composite z-score [7]: -0.128 | composite z-score (Torsin-1A (Homo sapiens) [8]): -0.705 | composite z-score (Torsin-1A (Homo sapiens) [9]): -0.28 | composite z-score [10]: 0.0623 | z-score [11]: -0.321 (inactive) | composite z-score [12]: -0.378 | z-score [13]: 0.551 (inactive) | z-score [14]: 0.498 (inactive) | z-score [15]: 0.901 (inactive) | z-score [16]: 0.392 (inactive) | z-score [17]: -0.0916 | z-score [18]: 1.21 (inactive) | z-score [19]: 1.16 (inactive) | z-score [20]: 0.919

COc1ccc(COC(=O)NN=C2C[C@@H](O)[C@@H](O)[C@@H]3[C@@H]4C(=O)N(Cc5ccccc5)C(=O)[C@@H]4CC[C@@H]23)cc1
composite z-score [1]: -0.0129 | z-score [2]: -0.19 (inactive) | z-score [3]: 0.99 (inactive) | z-score [4]: -0.655 (inactive) | z-score [5]: 0.426 (inactive) | composite z-score [6]: -0.323 | composite z-score [7]: 0.0785 | composite z-score (Torsin-1A (Homo sapiens) [8]): -0.0532 | composite z-score (Torsin-1A (Homo sapiens) [9]): 0.226 | composite z-score [10]: 0.111 | z-score [11]: 0.619 (inactive) | composite z-score [12]: -0.0691 | z-score [13]: 1.48 (inactive) | z-score [14]: 0.363 (inactive) | z-score [15]: -0.188 (inactive) | z-score [16]: 0.648 (inactive) | z-score [17]: -0.12 | z-score [18]: -6.33 (inactive) | z-score [19]: 0.284 (inactive) | z-score [20]: -0.234
